The text below walks through data of PubChem BioAssay (NCI).

Test systems include NCI-H23 lung; NCI-H226 lung; NCI-H322M lung; HOP-62 NSCLC; NCI-H460 lung; HOP-92 NSCLC; NCI-H522 lung; A549/ATCC NSCLC; 786-0 renal; DU-145 prostate; K-562 leukemia; MALME-3M melanoma; MDA-MB-231 breast; RXF 393 renal; SF-268 CNS; SF-295 CNS; SF-539 CNS; UACC-257 melanoma; M14 melanoma; COLO 205 colon.
What all share (test): NCI-60 one-dose screen, 48 h (100 = growth as untreated, 0 = no growth, -100 = all killed)
Conditions in all cases: 10 µM unless noted

The panel holds about 83,000 compounds, 20% with a hit somewhere; the sample as a whole holds those more often.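 A percent growth of 40 corresponds to 60% growth inhibition; 0 means no net growth; -100 means all cells died. Active threshold: below 10.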 A number with no mark means an inactive call. Calls of active or inactive are those of the source.

On to `CO[C@H](C(=O)[C@@H](O)[C@@H](C)O)[C@@H]1Cc2cc3cc(O[C@H]4C[C@@H](O[C@H]5C[C@@H](O)[C@H](O)C(C)O5)[C@H](O)C(C)O4)c(C)c(O)c3c(O)c2C(=O)[C@H]1O[C@H]1C[C@@H](O[C@H]2C[C@@H](O[C@H]3C[C@@H](OC)[C@H](O)C(C)O3)[C@@H](O)C(C)O2)C(O)(O)C(C)O1` (some centres not stated), for which the growth is 7.35% (active) in the assay on NCI-H23 lung; -20.8% (active) in the assay on NCI-H226 lung; 9.68% (active) in the assay on NCI-H322M lung; -3.61% (active) in the assay with HOP-62 NSCLC; 9.9% (active) in the assay with NCI-H460 lung; 9.37% (active) in the assay on HOP-92 NSCLC. The growth in the assay on NCI-H522 lung was -20.2% (active); in the assay with A549/ATCC NSCLC, 3.64% (active); with 786-0 renal it was 11.2%; with DU-145 prostate, 19.5%; in the assay on K-562 leukemia, 12.1%; with MALME-3M melanoma it was -36.8% (active). Further, the growth in the assay on MDA-MB-231 breast is 5.02% (active); in the assay on RXF 393 renal it was -57.9% (active); in the assay on SF-268 CNS it was 26.3%; in the assay with SF-295 CNS it was 12.4%; in the assay with SF-539 CNS, -0.417% (active); in the assay on UACC-257 melanoma, -20.5% (active). Further, the growth in the assay with M14 melanoma is 11.1%.
For the compound `COP(=O)(OC)c1nnn(-c2cccc([N+](=O)[O-])c2)c1C`, the growth was 107% in the assay on NCI-H23 lung; 120% in the assay with NCI-H226 lung; 114% in the assay with NCI-H322M lung; 110% in the assay on HOP-62 NSCLC; 104% with NCI-H460 lung; 119% in the assay with HOP-92 NSCLC. Moreover, the growth is 90.3% in the assay on NCI-H522 lung; 103% in the assay on 786-0 renal; 122% in the assay on COLO 205 colon; 111% with DU-145 prostate; 102% in the assay with K-562 leukemia; 105% in the assay on MALME-3M melanoma. Besides, the growth was 113% with MDA-MB-231 breast; 118% with RXF 393 renal; 98.2% in the assay with SF-268 CNS; 111% in the assay on SF-295 CNS; 93.3% with SF-539 CNS; 105% in the assay on UACC-257 melanoma. Further, the growth in the assay on M14 melanoma was 104%.
Turning to `C=CCN=C(N)SCCCCCCSC(N)=NCC=C`, the growth in the assay on NCI-H23 lung is 105%; with NCI-H226 lung, 97.1%; in the assay with NCI-H322M lung it was 103%; with HOP-62 NSCLC, 75.1%; in the assay on NCI-H460 lung it was 102%; with HOP-92 NSCLC, 63.3%. Also, the growth was 64.4% in the assay on NCI-H522 lung; 86.8% with A549/ATCC NSCLC; 92.2% in the assay on 786-0 renal; 107% in the assay on DU-145 prostate; 79.2% with K-562 leukemia; 98.7% with MALME-3M melanoma. In addition, the growth is 94.8% in the assay on MDA-MB-231 breast; 109% in the assay with RXF 393 renal; 95% in the assay on SF-268 CNS; 97.3% in the assay on SF-295 CNS; 99.6% in the assay on SF-539 CNS; 87.8% with UACC-257 melanoma. Also, the growth in the assay on M14 melanoma was 92.4%.
For the compound `C=CCn1c(SCC(=O)Nc2ccc(C(=O)/C=C/c3cc(OC)c(OC)c(OC)c3)cc2)nnc1-c1cc(-c2ccc(OC)cc2)nc2ccccc12`, the growth is 93.4% with NCI-H23 lung; 94% in the assay with NCI-H226 lung; 97.5% in the assay on NCI-H322M lung; 96.5% in the assay with HOP-62 NSCLC; 88.9% in the assay on NCI-H460 lung; 77.4% with HOP-92 NSCLC. Besides, the growth with NCI-H522 lung was 86.3%; in the assay with 786-0 renal, 88.7%; with COLO 205 colon it was 104%; with DU-145 prostate, 96.5%; in the assay on K-562 leukemia, 83.1%; with MALME-3M melanoma it was 95.3%. Also, the growth with MDA-MB-231 breast was 76.8%; with RXF 393 renal it was 89.5%; with SF-268 CNS it was 91.4%; in the assay with SF-295 CNS it was 106%; in the assay on SF-539 CNS, 90.9%; in the assay with UACC-257 melanoma it was 100%. The growth with M14 melanoma was 107%.
As to `Oc1c(CN2CCCC2)cc(COCc2ccccc2)c2cccnc12`, the growth with NCI-H23 lung was 31.3%; in the assay with NCI-H226 lung, 18.1%; in the assay with NCI-H322M lung it was 16.7%; in the assay on HOP-62 NSCLC it was 1.77% (active); with NCI-H460 lung it was 3.04% (active); in the assay on HOP-92 NSCLC, 14.7%. Moreover, the growth was -2.04% (active) in the assay on NCI-H522 lung; 5.96% (active) with 786-0 renal; 71.4% with COLO 205 colon; 30.4% in the assay on DU-145 prostate; 12.2% in the assay on K-562 leukemia; 30.8% in the assay with MALME-3M melanoma. The growth with MDA-MB-231 breast is 35.9%; in the assay on RXF 393 renal, 46.5%; in the assay on SF-268 CNS, 23.2%; in the assay with SF-295 CNS it was 18.3%; in the assay with SF-539 CNS it was -5.32% (active); with UACC-257 melanoma it was -16.1% (active). Besides, the growth with M14 melanoma is -2.08% (active).
Consider `C#CCOc1ccc2ncnc(Nc3cccc(NC(=O)CCl)c3)c2c1`, for which the growth is 73.5% in the assay with NCI-H23 lung; 88.3% with NCI-H226 lung; 92.1% in the assay on NCI-H322M lung; 93.2% in the assay on HOP-62 NSCLC; 49.2% in the assay with NCI-H460 lung; 85% in the assay with HOP-92 NSCLC. The growth is 38.9% in the assay with NCI-H522 lung; 67% with A549/ATCC NSCLC; 72.6% in the assay with 786-0 renal; 74% in the assay on DU-145 prostate; 55.2% in the assay on K-562 leukemia; 71.9% in the assay with MALME-3M melanoma. For the same compound, the growth with MDA-MB-231 breast is 73.7%; with RXF 393 renal, 79.6%; in the assay with SF-268 CNS, 60.6%; in the assay on SF-295 CNS, 106%; in the assay on SF-539 CNS, 84.4%; in the assay on UACC-257 melanoma, 80.3%. Further, the growth in the assay on M14 melanoma is 77.1%.
Take `CN1CCN(c2ccc3c(c2)nc(NNC(=O)c2cnccn2)c2cccn23)CC1`: the growth was 34.1% in the assay on NCI-H23 lung; 38% in the assay on NCI-H226 lung; 21.5% in the assay with NCI-H322M lung; 25.1% in the assay on HOP-62 NSCLC; 9.73% (active) in the assay on NCI-H460 lung; 65.5% in the assay on HOP-92 NSCLC. Further, the growth in the assay with NCI-H522 lung was 15.7%; in the assay on A549/ATCC NSCLC it was 21.9%; in the assay with 786-0 renal, 17.6%; in the assay on DU-145 prostate, 27.3%; in the assay on K-562 leukemia, 14.5%; with MALME-3M melanoma, 36.9%. Moreover, the growth is 34.1% in the assay with MDA-MB-231 breast; 48.6% in the assay with RXF 393 renal; 25.9% with SF-268 CNS; 10.4% in the assay with SF-295 CNS; 15.2% in the assay on SF-539 CNS; 46.6% in the assay with UACC-257 melanoma. Moreover, in the assay on M14 melanoma, the growth is 18.2%.
Regarding `CN(C)c1ccc(/C=C/C(=O)c2ccc(Nc3nc(Nc4ccc(F)cc4)nc(Nc4ccc(Cl)cc4)n3)cc2)cc1`, the growth is 73.3% with NCI-H23 lung; 89.3% with NCI-H226 lung; 95.7% in the assay on NCI-H322M lung; 62.7% in the assay with NCI-H460 lung; 51.3% in the assay on HOP-92 NSCLC; 56.4% in the assay on NCI-H522 lung. Moreover, the growth was 53% in the assay on A549/ATCC NSCLC; 71.2% with 786-0 renal; 64.2% in the assay on COLO 205 colon; 84.4% with DU-145 prostate; 23.7% in the assay on K-562 leukemia; 64.3% with MALME-3M melanoma. For the same compound, the growth was 80.1% in the assay with MDA-MB-231 breast; 22.4% in the assay with RXF 393 renal; 84.1% with SF-268 CNS; 44.8% in the assay on SF-295 CNS; 82.2% with SF-539 CNS; 82.2% in the assay on UACC-257 melanoma. Moreover, in the assay on M14 melanoma, the growth was 54%.
